Reference: PubChem BioAssay (EPA / NIEHS)
The source made the active and inactive calls. Rule for the calls: active = hit-call score of the fitted dose curve at least 0.9, where 1 is the maximum; inactive = score below 0.9.

Tests used:
Settings in all cases: mRNA level, 48 h; actives raise or lower the signal
[1] = read-out: Lipoprotein lipase (LPL), LPL (gene 4023); test: LTEA_HepaRG_LPL: Life Technologies and Expression Analysis (LTEA) Assay for Lipoprotein lipase (LPL) using HepaRG (AID 2283515)
Procedure, shortened: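 Read-out is LPL transcript level by qRT-PCR, normalized to three housekeeping genes and fitted bidirectionally against the DMSO control. Human HepaRG cells received chemicals for 48 h at up to 100 uM.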

[2] = read-out: MicroRNA 122 (MIR122), gene 406906; test: LTEA_HepaRG_MIR122: Life Technologies and Expression Analysis (LTEA) Assay for MicroRNA 122 (MIR122) using HepaRG (AID 2283516); note: the transcript read is the microRNA miR-122
Procedure, shortened: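 HepaRG, 48 h exposure, 8-pt half-log from 100 uM, 0.5% DMSO; TaqMan qRT-PCR; bidirectional fit vs DMSO.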

[3] = read-out: matrix metalloproteinase-10 (MMP10), MMP10 (gene 4319); test: LTEA_HepaRG_MMP10: Life Technologies and Expression Analysis (LTEA) Assay for matrix metalloproteinase-10 (MMP10) using HepaRG (AID 2283517)
Procedure, shortened: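 Gain or loss of MMP10 mRNA is fitted relative to the 0.5% DMSO vehicle. The human hepatic line HepaRG receives a 48-hour serum-free exposure, in duplicate, with a maximum concentration of 100 uM.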

MYC, MYC (gene 4609) = test: LTEA_HepaRG_MYC: Life Technologies and Expression Analysis (LTEA) Assay for MYC using HepaRG (AID 2283518)
Procedure, shortened: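 MYC transcript changes, up or down relative to 0.5% DMSO, from TaqMan qRT-PCR normalized to three housekeeping genes. Human HepaRG cultures received chemicals for 48 h at eight half-log concentrations up to 100 uM, in duplicate.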

[4] = read-out: matrix metalloproteinase-3 (MMP3), MMP3 (gene 4314); test: LTEA_HepaRG_MMP3: Life Technologies and Expression Analysis (LTEA) Assay for matrix metalloproteinase-3 (MMP3) using HepaRG (AID 2283519)
Procedure, shortened: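 HepaRG, human; 48 h dosing, 8 conc. (max 100 uM, half-log), duplicate, 0.5% DMSO. Readout: MMP3 transcript by Fluidigm TaqMan qRT-PCR, ACTB/GAPDH/POLR2A-normalised. Gain or loss fitted vs DMSO.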

[5] = read-out: Paternally Expressed 10 (PEG10), PEG10 (gene 23089); test: LTEA_HepaRG_PEG10: Life Technologies and Expression Analysis (LTEA) Assay for Paternally Expressed 10 (PEG10) using HepaRG (AID 2283520);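 for AC50: PEG10 transcript by qRT-PCR normalised to ACTB GAPDH and POLR2A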
Procedure, shortened: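 Chemicals tested on HepaRG cells for 48 h, highest concentration 100 uM. PEG10 expression assessed by qRT-PCR relative to DMSO control.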

[6] = read-out: Nuclear factor NF-kappa-B p105 subunit (Homo sapiens) (UniProt P19838); test: LTEA_HepaRG_NFKB1: Life Technologies and Expression Analysis (LTEA) Assay for Nuclear Factor Kappa B Subunit 1 (NFKB1) using HepaRG (AID 2283521)
Procedure, shortened: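 Differentiated human HepaRG cells in serum-free induction medium with 0.5% DMSO were exposed for 48 h to eight half-log concentrations, top 100 uM, in duplicate. NFKB1 mRNA measured by Fluidigm TaqMan qRT-PCR, normalised to ACTB, GAPDH and POLR2A; bidirectional fit versus DMSO.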

[7] = read-out: Protein phosphatase 2A (PPP2R4), PTPA (gene 5524); test: LTEA_HepaRG_PPP2R4: Life Technologies and Expression Analysis (LTEA) Assay for Protein phosphatase 2A (PPP2R4) using HepaRG (AID 2283522)
Procedure, shortened: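 Gene-expression endpoint in HepaRG hepatic cells: 48 h treatment across eight half-log concentrations up to 100 uM in 0.5% DMSO. PPP2R4 mRNA by qRT-PCR, normalized to three endogenous control genes.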

[8] = read-out: Phosphatase and tensin (PTEN), PTEN (gene 5728); test: LTEA_HepaRG_PTEN: Life Technologies and Expression Analysis (LTEA) Assay for Phosphatase and tensin (PTEN) using HepaRG (AID 2283523)
Procedure, shortened: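 Read-out is PTEN transcript level by multiplexed TaqMan qRT-PCR after 48 h chemical treatment of human HepaRG cultures in serum-free induction medium. Concentrations spanned 100 uM downward in half-log steps, 0.5% DMSO throughout; activity fitted in both directions against vehicle.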

[9] = read-out: solute carrier (SLC22A1), SLC22A1 (gene 6580); test: LTEA_HepaRG_SLC22A1: Life Technologies and Expression Analysis (LTEA) Assay for solute carrier (SLC22A1) using HepaRG (AID 2283524)
Procedure, shortened: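 HepaRG (human liver line), 48 h dosing in serum-free induction medium; 8 conc., half-log down from 100 uM, 0.5% DMSO vehicle, duplicates. Endpoint: SLC22A1 mRNA, qRT-PCR, housekeeping-normalized; gain/loss fit vs DMSO.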

[10] = read-out: Pyruvate Dehydrogenase Kinase 4 (PDK4), PDK4 (gene 5166); test: LTEA_HepaRG_PDK4: Life Technologies and Expression Analysis (LTEA) Assay for Pyruvate Dehydrogenase Kinase 4 (PDK4) using HepaRG (AID 2283525)
Procedure, shortened: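 In this multiplexed human HepaRG expression assay, cells are treated 48 h with test chemicals across an eight-point range starting at 100 uM. PDK4 mRNA changes, normalized to ACTB/GAPDH/POLR2A, are fitted in both directions relative to vehicle.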

[11] = read-out: NAD(P)H dehydrogenase [quinone] 1 (NQO1), NQO1 (gene 1728); test: LTEA_HepaRG_NQO1: Life Technologies and Expression Analysis (LTEA) Assay for NAD(P)H dehydrogenase [quinone] 1 (NQO1) using HepaRG (AID 2283526)
Procedure, shortened: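 Human HepaRG hepatic cells received chemicals for 48 h in serum-free induction medium with 0.5% DMSO, up to 100 uM. Expression was assessed by TaqMan qRT-PCR against housekeeping controls and fitted bidirectionally against DMSO.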

[12] = read-out: Nuclear factor erythroid 2-related factor 2 (Homo sapiens) (UniProt Q16236); test: LTEA_HepaRG_NFE2L2: Life Technologies and Expression Analysis (LTEA) Assay for Nuclear factor erythroid 2-related factor 2 (NFE2L2) Transcription Factor using HepaRG (AID 2283527);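 note: TaqMan qRT-PCR transcript level normalised to ACTB GAPDH and POLR2A housekeeping genes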
Procedure, shortened: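 Transcript level of NFE2L2 is the read-out, measured by microfluidic TaqMan qRT-PCR and normalized to three housekeeping genes. Human HepaRG cultures received test chemical for 48 h at up to 100 uM in half-log steps. Gain or loss of signal is fitted relative to 0.5% DMSO.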

[13] = read-out: succinate dehydrogenase complex iron sulfur subunit B (SDHB), SDHB (gene 6390); test: LTEA_HepaRG_SDHB: Life Technologies and Expression Analysis (LTEA) Assay for succinate dehydrogenase complex iron sulfur subunit B (SDHB) using HepaRG (AID 2283528)
Procedure, shortened: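 HepaRG cells (~100,000/well, plated 48 h) exposed in duplicate for 48 h in serum-free induction medium to 8-point half-log series from 100 uM in 0.5% DMSO; mRNA by qRT-PCR normalised to ACTB, GAPDH, POLR2A; bidirectional fit versus DMSO.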

[14] = read-out: Signal transducer and activator of transcription 3 (Homo sapiens) (UniProt P40763); test: LTEA_HepaRG_STAT3: Life Technologies and Expression Analysis (LTEA) Assay for Signal transducer and activator of transcription (STAT3) using HepaRG (AID 2283529)
Procedure, shortened: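 Read-out is STAT3 mRNA level by qRT-PCR, normalized to three housekeeping genes, in human HepaRG liver cells treated for 48 h. Concentrations ran from 100 uM downward in half-log steps; curves were fitted for gain or loss relative to 0.5% DMSO.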

[15] = read-out: solute carrier (SLCO1B1), SLCO1B1 (gene 10599); test: LTEA_HepaRG_SLCO1B1: Life Technologies and Expression Analysis (LTEA) Assay for solute carrier (SLCO1B1) using HepaRG (AID 2283530)
Procedure, shortened: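 SLCO1B1 transcript levels were quantified by TaqMan qRT-PCR using three housekeeping genes for normalization. This followed 48 h chemical exposure (100 uM top, half-log, 8 points, 0.5% DMSO) of HepaRG liver cells, with gain or loss fitted relative to DMSO.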

[16] = read-out: Transforming Growth Factor (TGFA), TGFA (gene 7039); test: LTEA_HepaRG_TGFA: Life Technologies and Expression Analysis (LTEA) Assay for Transforming Growth Factor (TGFA) using HepaRG (AID 2283532)
Procedure, shortened: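 HepaRG (human liver line), 48 h exposure, 8 conc. half-log down from 100 uM, 0.5% DMSO vehicle, duplicates; serum-free induction medium. TGFA mRNA by TaqMan qRT-PCR, ACTB/GAPDH/POLR2A normalization; gain/loss fit vs DMSO.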

[17] = read-out: Transforming Growth Factor (TGFB1), TGFB1 (gene 7040); test: LTEA_HepaRG_TGFB1: Life Technologies and Expression Analysis (LTEA) Assay for Transforming Growth Factor (TGFB1) Transporter using HepaRG (AID 2283533)
Procedure, shortened: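 TGFB1 transcript measured by qRT-PCR with normalisation to three housekeeping genes (ACTB, GAPDH, POLR2A); human HepaRG line treated in duplicate for 48 hr with an 8-point series topping at 100 uM, 0.5% DMSO vehicle, bidirectionally fitted.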

TIMP1, TIMP1 (gene 7076) = test: LTEA_HepaRG_TIMP1: Life Technologies and Expression Analysis (LTEA) Assay for TIMP1 using HepaRG (AID 2283534)
Procedure, shortened: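 Bidirectional change in TIMP1 transcript versus 0.5% DMSO, measured by TaqMan qRT-PCR with three housekeeping genes for normalization. HepaRG human liver cells dosed 48 h in duplicate, top concentration 100 uM with half-log dilutions.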

[18] = read-out: sulfotransferase 2A1 (SULT2A1), SULT2A1 (gene 6822); test: LTEA_HepaRG_SULT2A1: Life Technologies and Expression Analysis (LTEA) Assay for sulfotransferase 2A1 (SULT2A1) using HepaRG (AID 2283531)
Procedure, shortened: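 Expression change of SULT2A1, by qRT-PCR with three housekeeping-gene normalization, was scored bidirectionally versus DMSO. Cells: differentiated HepaRG, dosed in duplicate for 48 h across 8 points, highest 100 µM, half-log dilution, 0.5% DMSO.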

Measured: AC50

Nuclear factor NF-kappa-B p105 subunit (Homo sapiens), sequence (P19838 whole entry, looked up): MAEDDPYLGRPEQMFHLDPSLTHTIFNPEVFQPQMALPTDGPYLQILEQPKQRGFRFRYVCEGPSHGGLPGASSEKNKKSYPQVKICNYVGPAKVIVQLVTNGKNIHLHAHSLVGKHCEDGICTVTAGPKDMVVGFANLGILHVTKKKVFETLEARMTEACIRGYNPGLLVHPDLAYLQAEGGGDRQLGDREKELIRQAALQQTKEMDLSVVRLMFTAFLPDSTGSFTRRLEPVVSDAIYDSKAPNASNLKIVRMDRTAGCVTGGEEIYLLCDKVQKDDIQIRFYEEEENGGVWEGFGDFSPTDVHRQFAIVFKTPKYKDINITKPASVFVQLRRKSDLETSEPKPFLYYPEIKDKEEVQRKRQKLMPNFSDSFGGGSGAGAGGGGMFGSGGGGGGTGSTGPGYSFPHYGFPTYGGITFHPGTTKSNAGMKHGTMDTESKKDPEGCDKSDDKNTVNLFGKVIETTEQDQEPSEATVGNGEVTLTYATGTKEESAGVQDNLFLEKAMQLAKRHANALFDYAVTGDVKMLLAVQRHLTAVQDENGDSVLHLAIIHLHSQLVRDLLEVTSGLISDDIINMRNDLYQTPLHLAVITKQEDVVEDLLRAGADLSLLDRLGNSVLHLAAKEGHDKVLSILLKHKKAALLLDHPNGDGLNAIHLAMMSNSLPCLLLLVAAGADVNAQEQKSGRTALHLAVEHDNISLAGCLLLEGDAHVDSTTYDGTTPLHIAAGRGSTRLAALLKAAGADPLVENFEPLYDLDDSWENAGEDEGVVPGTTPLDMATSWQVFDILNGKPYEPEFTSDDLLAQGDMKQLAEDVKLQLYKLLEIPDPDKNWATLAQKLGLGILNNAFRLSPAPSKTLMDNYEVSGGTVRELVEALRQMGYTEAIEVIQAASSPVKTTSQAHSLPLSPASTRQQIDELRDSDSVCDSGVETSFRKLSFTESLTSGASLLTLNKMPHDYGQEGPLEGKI
Signal transducer and activator of transcription 3 (Homo sapiens), sequence (P40763 whole entry, looked up): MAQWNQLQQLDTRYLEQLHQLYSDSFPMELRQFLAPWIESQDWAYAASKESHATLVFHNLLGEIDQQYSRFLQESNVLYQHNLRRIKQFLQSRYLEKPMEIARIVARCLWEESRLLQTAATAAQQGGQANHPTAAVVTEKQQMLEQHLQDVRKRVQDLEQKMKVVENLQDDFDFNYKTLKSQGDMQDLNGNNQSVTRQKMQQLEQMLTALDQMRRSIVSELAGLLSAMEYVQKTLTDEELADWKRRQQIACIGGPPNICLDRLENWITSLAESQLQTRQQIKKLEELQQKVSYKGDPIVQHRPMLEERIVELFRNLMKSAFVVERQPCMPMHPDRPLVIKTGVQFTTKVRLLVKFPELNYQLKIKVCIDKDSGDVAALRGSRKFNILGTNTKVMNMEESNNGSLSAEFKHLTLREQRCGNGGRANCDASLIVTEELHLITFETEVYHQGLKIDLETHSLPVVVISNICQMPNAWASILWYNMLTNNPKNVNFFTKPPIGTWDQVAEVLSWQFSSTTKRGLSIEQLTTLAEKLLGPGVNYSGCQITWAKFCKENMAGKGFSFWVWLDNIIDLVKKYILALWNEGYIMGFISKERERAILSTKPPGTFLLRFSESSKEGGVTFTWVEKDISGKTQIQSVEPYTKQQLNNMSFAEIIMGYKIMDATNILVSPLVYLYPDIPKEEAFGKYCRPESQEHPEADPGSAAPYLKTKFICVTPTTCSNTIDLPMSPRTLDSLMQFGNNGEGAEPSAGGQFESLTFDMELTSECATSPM
Nuclear factor erythroid 2-related factor 2 (Homo sapiens), sequence (Q16236 whole entry, looked up): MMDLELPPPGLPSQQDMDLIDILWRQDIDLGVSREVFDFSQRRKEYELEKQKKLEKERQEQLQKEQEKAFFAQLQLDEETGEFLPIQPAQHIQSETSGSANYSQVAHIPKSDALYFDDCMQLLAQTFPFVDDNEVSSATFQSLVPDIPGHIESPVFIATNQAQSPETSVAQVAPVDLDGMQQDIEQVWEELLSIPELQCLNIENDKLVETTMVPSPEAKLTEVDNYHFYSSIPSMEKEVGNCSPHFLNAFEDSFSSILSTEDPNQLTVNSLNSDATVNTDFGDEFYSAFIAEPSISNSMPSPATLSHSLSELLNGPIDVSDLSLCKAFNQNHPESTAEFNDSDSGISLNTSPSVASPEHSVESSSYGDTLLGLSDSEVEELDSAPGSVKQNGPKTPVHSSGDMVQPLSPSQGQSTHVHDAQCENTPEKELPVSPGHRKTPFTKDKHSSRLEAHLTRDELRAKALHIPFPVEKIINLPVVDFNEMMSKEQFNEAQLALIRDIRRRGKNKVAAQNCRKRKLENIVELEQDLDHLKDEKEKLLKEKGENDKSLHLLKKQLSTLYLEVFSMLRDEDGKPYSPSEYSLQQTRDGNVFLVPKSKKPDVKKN

Cc1occc1C(=O)Nc1ccc(C(=O)N2CCC(F)(F)/C(=C\C(=O)N3CCC(N4CCCCC4)CC3)c3ccccc32)cc1
inactive: [3] | MYC, MYC (gene 4609) | [4] | [6] | [7] | [8] | [11] | [12] | [13] | [14] | [15] | [16] | [17] | TIMP1, TIMP1 (gene 7076)
active: [1] 31.2 µM | [2] 31.2 µM | [5] 48 µM | [9] 32.2 µM | [10] 50.3 µM

COc1cccc([C@H](O)C2CCN(CCc3ccc(F)cc3)CC2)c1OC
inactive: [2] | [3] | MYC, MYC (gene 4609) | [4] | [6] | [7] | [8] | [9] | [10] | [11] | [12] | [13] | [14] | [15] | [18] | [16] | [17] | TIMP1, TIMP1 (gene 7076)
active: [1] 71.6 µM | [5] 9.92 µM

O=c1c(-c2ccc(O)cc2)coc2cc(O)cc(O)c12
inactive: [1] | [2] | [3] | MYC, MYC (gene 4609) | [4] | [5] | [6] | [7] | [8] | [9] | [10] | [11] | [12] | [13] | [14] | [15] | [16] | [17] | TIMP1, TIMP1 (gene 7076)

CN(C[C@@H](CC[N+]12CCC(C3CCCCC3)(CC1)CC2)c1ccc(Cl)c(Cl)c1)C(=O)c1cc(C(F)(F)F)cc(C(F)(F)F)c1
active: [1] 36 µM | [2] 12.7 µM | [3] 9.43 µM | MYC, MYC (gene 4609) 87.2 µM | [5] 28.7 µM | [6] 89.7 µM | [7] 76.2 µM | [8] 71.1 µM | [9] 22.4 µM | [10] 82.4 µM | [13] 68.8 µM | [15] 33.9 µM | [16] 50 µM | [17] 12.3 µM | TIMP1, TIMP1 (gene 7076) 68.7 µM
inactive: [4] | [11] | [12] | [14]

C[C@]12CC[C@@H]3c4ccc(O)cc4CC[C@H]3[C@@H]1CC[C@H]2O
active: [5] 50 µM | [9] 71.1 µM | [15] 77.5 µM | [18] 6.71 µM | [17] 50 µM
inactive: [1] | [2] | [3] | MYC, MYC (gene 4609) | [4] | [7] | [8] | [10] | [11] | [12] | [13] | [14] | [16] | TIMP1, TIMP1 (gene 7076)

CC1(C)NC(=O)N(c2ccc([N+](=O)[O-])c(C(F)(F)F)c2)C1=O
active: [1] 76.2 µM | [2] 80.9 µM | MYC, MYC (gene 4609) 81.8 µM | [5] 15.7 µM | [9] 74.3 µM | [10] 80.1 µM | [13] 50 µM | [15] 69.3 µM | [18] 84.1 µM | [16] 50 µM
inactive: [3] | [4] | [7] | [8] | [11] | [12] | [14] | [17] | TIMP1, TIMP1 (gene 7076)
